Reference: PubChem BioAssay AID651599 (National Center for Advancing Translational Sciences (NCATS), 2012)
Results filed as inconclusive are left out. A call without a number means that no potency is given here. Activity calls are given as the source filed them. Calls follow the shape of the dose curve; as a rule, active = well fitted inhibition curve with a large enough effect; inconclusive = small, poorly fitted or top-dose-only effect; inactive = no such curve, though single readings can be large or run the other way.

Target: Tumor susceptibility gene 101 protein (Homo sapiens) (UniProt Q99816)
Assay: qHTS Assay for Iinhibitors of HIV-1 Budding by Blocking the Interaction of PTAP/TSG101: Hit Validation in TR assay
Settings: Tsg101 binding domain + Texas Red-labeled PTAP peptide, fluorescence polarization, 20 min; series mostly up to 57.5 µM
Procedure, shortened: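 Texas Red-PTAP peptide (50 nM) binding to Tsg101 binding domain (10 uM), both final, in pH 7.5 HEPES buffer, read as polarization after 20 min at room temperature; compounds pinned before peptide addition.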

Sequence of Tumor susceptibility gene 101 protein (Homo sapiens) (Q99816 whole entry, looked up): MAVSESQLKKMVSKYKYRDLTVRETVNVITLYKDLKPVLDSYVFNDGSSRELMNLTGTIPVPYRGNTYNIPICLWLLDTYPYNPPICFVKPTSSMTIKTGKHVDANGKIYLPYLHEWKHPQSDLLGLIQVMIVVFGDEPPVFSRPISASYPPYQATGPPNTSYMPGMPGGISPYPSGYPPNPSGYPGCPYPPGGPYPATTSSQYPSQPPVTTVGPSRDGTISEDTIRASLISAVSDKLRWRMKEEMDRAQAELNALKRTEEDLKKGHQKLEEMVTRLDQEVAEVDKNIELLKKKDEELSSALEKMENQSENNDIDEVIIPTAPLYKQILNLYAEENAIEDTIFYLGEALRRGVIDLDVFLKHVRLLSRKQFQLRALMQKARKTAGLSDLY

In the case of COc1ccc(OC)c2c1C(=O)c1ccccc1C2=O, the Potency is reported as “inactive”.
CCSC1=NSC2=NC(=O)/C(=C\c3coc4ccccc4c3=O)C(=N)N12 was tested, and the Potency was “inactive”.
For Cc1ccc(N2C(=O)C3C(C(=O)c4ccccc4)=NN(c4ccccc4)C3C2=O)cc1 (configuration not stated), the Potency was “inactive”.
COC(=O)CN1C(=S)N(c2ccc(OC)cc2)C(=O)/C1=C/c1ccc(N2CCOCC2)cc1 was tested, and the Potency was “inactive”.
In the case of Cc1ccc[n+](-c2nc([O-])sc2/C=N/Nc2ccc([N+](=O)[O-])cc2)c1, the Potency is reported as “inactive”.
For Cc1ccc(-c2cccc(NC(=O)C3C4C=CC(C4)C3C(=O)O)c2)o1 (configuration not stated), the Potency was “inactive”.
CCN1CCN(Cc2ccc(NC(=O)Nc3ccccc3OC)cc2)CC1 was tested, and the Potency was “inactive”.
With CC[C@@]1(C(=O)OC)N[C@H](CN(C)C(=O)c2ccc(C)cc2)[C@@H]2C(=O)N(Cc3ccccc3)C(=O)[C@@H]21 the Potency was “inactive”.
With CCCCOc1ccc(C2OC34CCCCC3C(C#N)(C#N)C2(C#N)C(=N)O4)cc1 (configuration not stated) the Potency was “inactive”.
CN1CCc2c(sc(NC(=O)CSc3ccc(F)cc3)c2-c2nc3ccccc3s2)C1 was tested, and the Potency was “inactive”.
For Cc1cc(-c2cccs2)c2c(N)c(C(=O)c3ccc4c(c3)OCO4)sc2n1, the Potency was “inactive”.
For CC(=O)Nc1ccc2nc3c(=O)[nH]c(=O)[nH]c3nc2c1, the Potency was “inactive”.
